For six molecules, composite z-score, composite Z-score and z-score results are on record in PubChem BioAssay.

The source made the active and inactive calls.

Assay [1] deals with Albumin (Bos taurus) (UniProt P02769). The assay is described as follows: bovine serum albumin binders on microarray, profiling panel, artefact control for SMM control protein annotation, biochemical, small-molecule microarray, Alexa647 label, 635/667 nm fluorescence (AID 1118).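 Note: score merges 667 nm emission intensity and signal-to-noise per printed compound spot.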 To be noted: BSA-A647 binding, fluorescence 635 nm, higher = more signal.
Albumin (Bos taurus), sequence (P02769 whole entry, looked up): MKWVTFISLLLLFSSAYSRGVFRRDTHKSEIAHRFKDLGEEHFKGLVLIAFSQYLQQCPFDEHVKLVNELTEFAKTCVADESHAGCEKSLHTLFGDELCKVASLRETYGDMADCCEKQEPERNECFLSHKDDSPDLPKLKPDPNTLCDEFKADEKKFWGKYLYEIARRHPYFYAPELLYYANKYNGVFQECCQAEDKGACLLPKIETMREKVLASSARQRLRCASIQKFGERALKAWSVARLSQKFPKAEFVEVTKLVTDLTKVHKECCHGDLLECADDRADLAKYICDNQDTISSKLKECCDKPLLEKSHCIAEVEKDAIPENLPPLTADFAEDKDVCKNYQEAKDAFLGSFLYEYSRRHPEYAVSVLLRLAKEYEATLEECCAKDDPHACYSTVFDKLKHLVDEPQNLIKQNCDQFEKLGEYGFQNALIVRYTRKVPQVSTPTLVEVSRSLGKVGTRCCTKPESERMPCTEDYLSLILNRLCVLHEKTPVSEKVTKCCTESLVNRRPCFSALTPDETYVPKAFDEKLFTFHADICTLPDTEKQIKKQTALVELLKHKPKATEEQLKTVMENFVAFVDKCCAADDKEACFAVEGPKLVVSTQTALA
A short description of assay [2]: small-molecule microarray binders of probe aXIP, primary screen, biochemical, NeuroSMM set, 635/667 nm fluorescence (AID 1119).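 Note: probe is the protein aXip251-270 applied at 1 µg/mL to compound-printed slides; binding of probe to printed compounds measured as 667 nm fluorescence plus signal to noise.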 To be noted: higher = more signal, called active from +8 up or from −8 down.
Assay [3] is described as follows: small-molecule binders of probe aNOTCH3, primary screen, biochemical, small-molecule microarray, 635/667 nm fluorescence (AID 1120).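 Note: probe is a biotin-tagged antibody raised against NOTCH3 rather than NOTCH3 protein; score merges spot fluorescence near 667 nm with spot signal to noise.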 To be noted: higher = more signal.
The nature of assay [4]: small-molecule binders of probe aNOTCH2, primary screen, biochemical, small-molecule microarray, 635/667 nm fluorescence (AID 1121).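 Note: score merges feature fluorescence read at 667 nm with its signal to noise.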 The conditions noted are these: higher = more signal.
Assay [5] has as its target Carbonic anhydrase 2 (Homo sapiens) (UniProt P00918). The assay is described as follows: CAII small-molecule binders, profiling panel, biochemical, small-molecule microarray, Alexa647-labelled CAII (AID 1122). The conditions noted are these: CAII-A647 binding fluorescence, higher = more signal.
Assay [6] is described as follows: COS7 lysate on small-molecule microarray, probe aHis, 635 nm (AID 1123).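 Note: z-score combines 667nm fluorescence intensity with signal-to-noise per printed compound spot.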 The conditions noted are these: COS7 cell lysate, fluorescence, higher = more signal.
A short description of assay [7]: compound binding in COS7 lysate, probe aLAP1, primary screen, cell lysate, small-molecule microarray (AID 1124).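 Note: lysate comes from COS7 cells expressing LAP1 and is applied at 0.3 µg/mL; score merges spot fluorescence near 667 nm with signal-to-noise over triplicate slides.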 The conditions noted are these: probe aLAP1, fluorescence, higher = more signal.
Assay [8] concerns Sam68 (KHDRBS1). As to the kind of experiment: Sam68 small-molecule binders, primary screen, biochemical, small-molecule microarray, 635 nm fluorescence (AID 1125).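 Note: score merges 667 nm channel intensity with signal to noise over triplicate slides.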 The conditions noted are these: small-molecule microarray binding, higher = more signal.
Assay [9] deals with Chordin-like protein 2 (CHRDL2). The assay is described as follows: CHRDL2 small-molecule binders, primary screen, biochemical, small-molecule microarray, 635 nm fluorescence (AID 1126).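 Note: printed compound slides probed with Chrdl2 protein at 4 µg/mL for 1 h at 4 C; score merges 667 nm emission intensity with signal to noise over three replicate slides.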 The conditions noted are these: small-molecule microarray binding, fluorescence 635 nm; higher = more signal.
The target in assay [10] is Concanavalin-A (Canavalia ensiformis) (UniProt P02866). The assay is described as follows: ConA small-molecule binders, primary screen, artefact control for SMM control protein annotation, biochemical, small-molecule microarray, Alexa647 label, 635 nm (AID 1127).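 Note: z combines 667 nm emission intensity with signal-to-noise across three replicate slides.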 The conditions noted are these: ConA-A647 binding fluorescence, higher = more signal.
Concanavalin-A (Canavalia ensiformis), sequence (P02866 whole entry, looked up): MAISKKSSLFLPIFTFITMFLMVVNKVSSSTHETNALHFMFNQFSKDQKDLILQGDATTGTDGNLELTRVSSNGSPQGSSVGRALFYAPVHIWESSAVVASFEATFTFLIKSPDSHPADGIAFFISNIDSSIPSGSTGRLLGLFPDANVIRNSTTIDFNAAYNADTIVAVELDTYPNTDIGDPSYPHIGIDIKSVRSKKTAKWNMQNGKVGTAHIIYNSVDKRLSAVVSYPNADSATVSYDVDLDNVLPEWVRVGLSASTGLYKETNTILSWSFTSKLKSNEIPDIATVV
Assay [11] is described as follows: anti-His antibody binders, primary screen, artefact control for SMM control protein annotation, biochemical, small-molecule microarray, 635 nm fluorescence (AID 1128).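 Note: score merges feature fluorescence with signal-to-noise for each printed compound spot.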 The conditions noted are these: anti-His Alexa647 antibody binding, higher = more signal.
Assay [12] concerns Human papillomavirus type 1a E7 protein (residues 1-88). The assay is described as follows: HPV1a E7 small-molecule binders, primary screen, biochemical, small-molecule microarray, residues 1-88, 635 nm (AID 1129). To be noted: small-molecule microarray binding, fluorescence 635 nm; higher = more signal.
Assay [13] deals with Focal adhesion kinase 1 (Homo sapiens) (UniProt Q05397). The assay is described as follows: small-molecule microarray binders of FAK, primary screen, biochemical, 635/667 nm fluorescence, BSA, DTT (AID 1130).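 Note: composite of spot emission at 667 nm and signal to noise over triplicate slides.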 To be noted: PTK2 binding, 635 nm fluorescence, higher = more signal.
Focal adhesion kinase 1 (Homo sapiens), sequence (Q05397 whole entry, looked up): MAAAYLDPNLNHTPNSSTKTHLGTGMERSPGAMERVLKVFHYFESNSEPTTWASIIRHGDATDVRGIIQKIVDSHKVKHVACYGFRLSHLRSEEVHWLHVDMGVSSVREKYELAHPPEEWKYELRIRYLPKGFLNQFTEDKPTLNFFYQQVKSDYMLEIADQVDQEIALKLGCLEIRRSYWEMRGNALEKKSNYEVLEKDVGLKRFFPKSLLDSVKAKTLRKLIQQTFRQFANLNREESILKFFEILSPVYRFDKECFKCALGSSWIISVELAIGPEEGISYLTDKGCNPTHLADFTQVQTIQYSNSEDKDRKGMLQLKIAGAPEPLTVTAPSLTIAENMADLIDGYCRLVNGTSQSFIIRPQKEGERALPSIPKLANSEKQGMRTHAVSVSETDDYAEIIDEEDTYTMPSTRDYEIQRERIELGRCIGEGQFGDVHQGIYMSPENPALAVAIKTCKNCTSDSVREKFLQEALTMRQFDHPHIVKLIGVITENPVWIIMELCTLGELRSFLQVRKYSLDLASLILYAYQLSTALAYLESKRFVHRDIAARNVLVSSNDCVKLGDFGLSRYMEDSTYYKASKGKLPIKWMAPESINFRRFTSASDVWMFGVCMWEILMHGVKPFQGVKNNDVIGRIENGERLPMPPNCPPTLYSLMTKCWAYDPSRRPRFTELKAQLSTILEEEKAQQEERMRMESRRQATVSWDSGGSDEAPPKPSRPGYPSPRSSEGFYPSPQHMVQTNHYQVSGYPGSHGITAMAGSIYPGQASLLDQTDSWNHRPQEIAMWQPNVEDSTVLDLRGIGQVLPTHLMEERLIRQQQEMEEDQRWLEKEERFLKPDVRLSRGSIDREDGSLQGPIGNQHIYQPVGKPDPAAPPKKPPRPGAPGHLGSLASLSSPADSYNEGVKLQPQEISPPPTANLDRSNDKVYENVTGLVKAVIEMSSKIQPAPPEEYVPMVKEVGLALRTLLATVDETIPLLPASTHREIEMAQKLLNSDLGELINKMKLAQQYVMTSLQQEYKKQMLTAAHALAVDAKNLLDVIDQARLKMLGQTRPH
Assay [14] relates to Fibrinogen (Alexa647-labelled). As to the kind of experiment: fibrinogen binders on compound microarrays, profiling panel, artefact control for SMM control-protein annotation, biochemical, small-molecule microarray, 635/667 nm fluorescence (AID 1131).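 Note: z-score merges 667 nm fluorescence with per-spot signal-to-noise over triplicate slides.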 The conditions noted are these: fibrinogen-A647 binding fluorescence, higher = more signal.
Assay [15] addresses Follistatin (Homo sapiens) (UniProt P19883). The assay is described as follows: follistatin binders on small-molecule microarrays, primary screen, biochemical, small-molecule microarray, 635/667 nm fluorescence (AID 1132). The conditions noted are these: FST binding, 635 nm fluorescence, higher = more signal.
In assay [16] the target is Fibroblast growth factor 2 (Homo sapiens) (UniProt P09038). As to the kind of experiment: FGF2 binders on small-molecule microarrays, primary screen, biochemical, small-molecule microarray, 635/667 nm fluorescence (AID 1133). To be noted: small-molecule microarray binding, FGF2, fluorescence 635/667; higher = more signal.
Fibroblast growth factor 2 (Homo sapiens), sequence (P09038 whole entry, looked up): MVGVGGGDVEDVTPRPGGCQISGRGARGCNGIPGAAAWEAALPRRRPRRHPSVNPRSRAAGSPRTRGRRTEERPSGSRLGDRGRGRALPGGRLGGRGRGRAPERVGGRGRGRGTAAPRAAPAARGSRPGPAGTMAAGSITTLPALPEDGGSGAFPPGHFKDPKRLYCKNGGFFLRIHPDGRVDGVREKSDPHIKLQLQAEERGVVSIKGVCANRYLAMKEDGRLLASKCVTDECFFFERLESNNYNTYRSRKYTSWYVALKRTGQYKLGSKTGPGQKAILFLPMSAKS
Assay [17] is described as follows: mitochondrial membrane potential change in A549 cells, profiling panel, cell-based, JC-1 fluorescence, basal, 24 h, 100 nL (AID 1138).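 Note: A549 lung adenocarcinoma cells under basal conditions with no added stimulus; test concentration not given here.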 The conditions noted are these: higher = more signal.
In assay [18] the test system is Lefty1. As to the kind of experiment: Lefty1 binders on small-molecule microarrays, primary screen, biochemical, small-molecule microarray, 635/667 nm fluorescence (AID 1139). The conditions noted are these: small-molecule microarray binding, fluorescence 635/667; higher = more signal.
Assay [19] concerns wheat germ agglutinin (Triticum aestivum), Alexa647-labelled. As to the kind of experiment: wheat germ agglutinin binders on compound microarrays, profiling panel, artefact control for SMM control-protein annotation, biochemical, small-molecule microarray, 635/667 nm fluorescence (AID 1140).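 Note: score merges 667 nm feature emission with signal to noise over triplicate slides.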 The conditions noted are these: WGA-A647 binding, 635 nm fluorescence, higher = more signal.

The target in assay [20] is Luciferin 4-monooxygenase (Photinus pyralis) (UniProt P08659). The assay is described as follows: firefly luciferase enzyme inhibitors, primary screen, biochemical, luminescence, purified enzyme, 2006 set (AID 1141).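 Note: cell-free assay with purified firefly luciferase at 100 ng per well in PBS; test concentration not given here.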 The conditions noted are these: SteadyGlo luminescence, 30 min, higher = more signal, called active from +8 up or from −8 down.
Luciferin 4-monooxygenase (Photinus pyralis), sequence (P08659 whole entry, looked up): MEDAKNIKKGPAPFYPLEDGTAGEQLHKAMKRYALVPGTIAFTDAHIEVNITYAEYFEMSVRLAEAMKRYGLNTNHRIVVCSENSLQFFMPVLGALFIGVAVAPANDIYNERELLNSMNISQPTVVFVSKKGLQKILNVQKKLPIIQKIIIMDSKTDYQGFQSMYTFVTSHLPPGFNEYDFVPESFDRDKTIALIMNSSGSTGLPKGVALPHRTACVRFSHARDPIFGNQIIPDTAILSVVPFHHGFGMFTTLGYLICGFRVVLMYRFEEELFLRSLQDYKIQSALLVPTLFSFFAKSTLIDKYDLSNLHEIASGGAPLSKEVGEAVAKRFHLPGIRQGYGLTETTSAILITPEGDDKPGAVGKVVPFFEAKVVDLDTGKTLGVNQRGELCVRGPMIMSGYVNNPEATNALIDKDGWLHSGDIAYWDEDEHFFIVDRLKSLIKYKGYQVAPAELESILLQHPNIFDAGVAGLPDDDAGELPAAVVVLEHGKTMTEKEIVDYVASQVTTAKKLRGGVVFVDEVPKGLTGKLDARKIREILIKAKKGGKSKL

Follistatin (Homo sapiens), sequence (P19883 whole entry, looked up): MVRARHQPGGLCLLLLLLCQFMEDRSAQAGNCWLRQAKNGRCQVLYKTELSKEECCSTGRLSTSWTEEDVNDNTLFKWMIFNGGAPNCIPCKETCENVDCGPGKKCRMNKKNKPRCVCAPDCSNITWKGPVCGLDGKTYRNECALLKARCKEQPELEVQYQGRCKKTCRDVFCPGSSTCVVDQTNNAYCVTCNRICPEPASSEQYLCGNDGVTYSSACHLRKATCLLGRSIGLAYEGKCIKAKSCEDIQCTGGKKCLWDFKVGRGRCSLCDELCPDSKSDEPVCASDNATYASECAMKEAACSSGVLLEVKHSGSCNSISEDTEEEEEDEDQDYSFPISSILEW

In the case of `CO[C@@H]1[C@H](O)CO[C@H]1C=Cc1ccccc1`, the composite z-score in assay [1] was 0.24; in assay [3], -0.127; in assay [4], -0.0956; in assay [5] it was 0.405; in [6] it was 0.402; in assay [7] it was 0.388. For the same molecule, the composite z-score in [8] came to 0.243; in [9] it was 0.144; in [10] it was 0.17; in [11], 0.286; in assay [12], 0.219; in [13], 0.0086. Moreover, the composite z-score in assay [14] was 0.543; in assay [15], 0.251; in assay [16], 0.273; in assay [18] it was 0.28; in assay [19], -0.07. Further, the composite Z-score in assay [2] is -0.173 (inactive). In addition, the z-score in [17] is -0.75; in assay [20], -0.339 (inactive).
Take `COc1ccc(COC(=O)NN=C2C[C@@H](O)[C@@H](O)[C@@H]3[C@@H]4C(=O)N(c5cccc(Oc6ccccc6)c5)C(=O)[C@@H]4CC[C@H]23)cc1`: the composite z-score in assay [1] was 0.64; in assay [3], 0.0793; in assay [4], -0.0665; in [5], -0.0831; in [6] it was 0.852; in [7] it was -0.0241. In addition, the composite z-score is -0.546 in [8]; -0.636 in [9]; 0.433 in [10]; 0.362 in assay [11]; -0.476 in assay [12]; 0.407 in [13]. Also, the composite z-score in assay [14] was 0.744; in [15], -0.355; in assay [16], -0.603; in assay [18], -0.258; in assay [19], 0.916. The composite Z-score in [2] is -0.626 (inactive). Further, the z-score was -0.593 in [17] and 0.911 (inactive) in [20].
Consider `COc1cccc([C@H](O)Cn2cc(-c3ccc(CON=C(C)C)cc3)nn2)c1`, for which the composite z-score in assay [1] is 0.212; in [3], -0.0647; in assay [4], 0.127; in assay [5], -0.0261; in assay [6], -0.011; in assay [7], -0.169. Also, the composite z-score in assay [8] is -0.937; in [9], 0.0083; in [10], -2.65; in assay [11], 0.0043; in assay [12], -1.15; in [13], -0.351. The composite z-score is -1.01 in [14]; -0.46 in [15]; -0.153 in assay [16]; -0.324 in assay [18]; -0.3 in [19]. In assay [2], the composite Z-score was -0.511 (inactive). For the same molecule, the z-score in assay [17] is -0.442; in assay [20], 0.278 (inactive).
For `CCN1C(=O)[C@H]2[C@H]3[C@H](O)[C@H](O)CC(=NOC(C)CN4CCCc5nc(C)c(C)cc54)[C@@H]3CC[C@H]2C1=O` (stereo not given in full), the composite z-score in [1] is -0.558; in assay [3], 0.148; in [4], 0.0137; in [5], 0.014; in [6], -0.0995; in assay [7], 0.284. Further, the composite z-score was 1.05 in assay [8]; 0.893 in assay [9]; -0.471 in [10]; -0.245 in [11]; 0.509 in assay [12]; 0.335 in assay [13]. Further, the composite z-score in assay [14] was 0.116; in [15], 0.703; in [16], 0.462; in assay [18] it was 0.737; in [19], -0.393. In [2], the composite Z-score is 0.635 (inactive). Besides, the z-score in [17] was 0.623; in [20] it was 0.126 (inactive).
Take `COC(=O)CC=C[C@@H](C)[C@@H](C=NOC[C@@H](C)[C@H](OCc1ccccc1)C(C)C)NS(=O)(=O)c1ccc(C)cc1`: the composite z-score in assay [1] was -1.05; in [3], -0.161; in assay [4], -0.216; in assay [5] it was -0.351; in [6], -0.342; in [7], 0.102. For the same molecule, the composite z-score in assay [8] was -0.135; in assay [9] it was 0.271; in assay [10] it was -0.596; in assay [11], 1.82; in assay [12], -0.588; in assay [13] it was -0.424. The composite z-score in [14] was -1.52; in assay [15], 0.131; in assay [16], 0.0249; in [18] it was 0.329; in assay [19] it was -1.57. In assay [2], the composite Z-score is 0.216 (inactive). Also, the z-score in assay [17] was -0.48; in [20] it was 0.419 (inactive).
For `CON=C(C)CCC(=O)OC[C@H]1O[C@H](C#Cc2ccccc2)C=C[C@@H]1Oc1ccc(C)cc1`, the composite z-score was 0.468 in assay [1]; -0.0111 in assay [3]; -0.0751 in [4]; 0.263 in assay [5]; 0.661 in assay [6]; 0.232 in assay [7]. Moreover, the composite z-score came out at 0.626 in assay [8]; 0.479 in [9]; 0.491 in [10]; 0.377 in assay [11]; 0.54 in assay [12]; 0.122 in assay [13]. In addition, the composite z-score is 0.354 in [14]; 0.398 in [15]; 0.344 in assay [16]; 0.569 in assay [18]; 0.279 in assay [19]. The composite Z-score in assay [2] was -0.054 (inactive). For the same molecule, the values for the z-score in assay [17] and in [20] were -0.656 and -3.61 (inactive), respectively.
